Reference: PubChem BioAssay AID1159580 (chemical genetic matrix, 2015)
Among all 5,500 compounds or so, about 2,000 (36%) were called active. About 18% were inconclusive and are not listed. Cut-off read from the data, not from the text of the source: active = normalized growth mostly below about 0.91 (no sharp cut-off); inconclusive = no clear call, values can overlap the other calls; inactive = mostly above about 0.92. Some of the results follow.

Assay: chemical genetic growth profiling, strain panel (AID 1159580);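 note: tested at 20 µM; growth read once vehicle control cultures reached saturation at 30 °C; 1 = growth at the plate median or of vehicle wells; lower values mean less growth of the strain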
Conditions: growth OD

Measured: normalized growth

CC1(C)C=Cc2c(cc3occ(-c4ccc5c(c4)OCO5)c(=O)c3c2O)O1
inactive: S. cerevisiae deletion strains, locus YAL013W, strain DEP1, hits give low values 0.996 | S. cerevisiae deletion strains, locus YAL021C, strain ccr4, hits give low values 0.931 | S. cerevisiae deletion strains, locus YAL026C, strain drs2, hits give low values 0.995 | S. cerevisiae deletion strains, locus YAL030W, strain snc1, hits give low values 0.938 | S. cerevisiae deletion strains, locus YBR009C, strain hhf1, hits give low values 0.982 | S. cerevisiae deletion strains, locus YBR021W, strain FUR4, hits give low values 1 | S. cerevisiae deletion strains, locus YBR171W, strain sec66, hits give low values 0.998 | S. cerevisiae deletion strains, locus YBR229C, strain ROT2, hits give low values 1.01 | S. cerevisiae deletion strains, locus YBR279W, strain paf1, hits give low values 0.988 | S. cerevisiae deletion strains, locus YCL016C, strain dcc1, hits give low values 0.994 | S. cerevisiae deletion strains, locus YCL029C, strain bik1, hits give low values 1 | S. cerevisiae deletion strains, locus YCL061C, strain MRC1, hits give low values 0.977 | S. cerevisiae deletion strains, locus YCL069W, strain vba3, hits give low values 0.971 | S. cerevisiae deletion strains, locus YCR088W, strain abp1, hits give low values 0.995 | S. cerevisiae deletion strains, locus YDL005C, strain med2, hits give low values 0.998 | S. cerevisiae deletion strains, locus YDL035C, strain GPR1, hits give low values 0.908 | S. cerevisiae deletion strains, locus YDL040C, strain nat1, hits give low values 0.991 | S. cerevisiae deletion strains, locus YDL074C, strain BRE1, hits give low values 1.01 | S. cerevisiae deletion strains, locus YDL101C, strain DUN1, hits give low values 1.01 | S. cerevisiae deletion strains, locus YDL134C, strain PPH21, hits give low values 0.923 | S. cerevisiae deletion strains, locus YDL185W, strain tfp1, hits give low values 1 | S. cerevisiae deletion strains, locus YDL192W, strain arf1, hits give low values 0.956 | S. cerevisiae deletion strains, locus YDR001C, strain nth1, hits give low values 0.998 | S. cerevisiae deletion strains, locus YDR101C, strain arx1, hits give low values 0.983 | S. cerevisiae deletion strains, locus YDR137W, strain rgp1, hits give low values 1.04 | S. cerevisiae deletion strains, locus YDR159W, strain sac3, hits give low values 1 | S. cerevisiae deletion strains, locus YDR162C, strain NBP2, hits give low values 0.976 | S. cerevisiae deletion strains, locus YDR195W, strain ref2 1.01 | S. cerevisiae deletion strains, locus YDR318W, strain mcm21, hits give low values 0.97 | S. cerevisiae deletion strains, locus YDR334W, strain swr1, hits give low values 0.95 | S. cerevisiae deletion strains, locus YDR335W, strain msn5, hits give low values 0.978 | S. cerevisiae deletion strains, locus YDR388W, hits give low values 0.993 | S. cerevisiae deletion strains, locus YDR392W, strain spt3, hits give low values 0.873 | S. cerevisiae deletion strains, locus YDR502C, strain sam2, hits give low values 0.989 | S. cerevisiae deletion strains, locus YEL003W, strain gim4, hits give low values 0.932 | S. cerevisiae deletion strains, locus YEL037C, strain rad23, hits give low values 0.977 | S. cerevisiae deletion strains, locus YEL061C, strain CIN8 (second series), hits give low values 0.98 | S. cerevisiae deletion strains, locus YEL061C, strain CIN8, hits give low values 0.981 | S. cerevisiae deletion strains, locus YER016W, strain bim1, hits give low values 0.988 | S. cerevisiae deletion strains, locus YER110C, hits give low values 1.04 | S. cerevisiae deletion strains, locus YER111C, strain swi4, hits give low values 0.98 | S. cerevisiae deletion strains, locus YER155C, strain BEM2 (second series), hits give low values 0.947 | S. cerevisiae deletion strains, locus YER155C, strain BEM2, hits give low values 1.02 | S. cerevisiae deletion strains, locus YER167W, strain BCK2, hits give low values 0.967 | S. cerevisiae deletion strains, locus YFR010W, strain ubp6, hits give low values 0.91 | S. cerevisiae deletion strains, locus YGL078C, strain dbp3, hits give low values 1.02 | S. cerevisiae deletion strains, locus YGL167C, strain pmr1, hits give low values 1.01 | S. cerevisiae deletion strains, locus YGL227W, strain vid30, hits give low values 1.01 | S. cerevisiae deletion strains, locus YGL240W, strain doc1, hits give low values 1.02 | S. cerevisiae deletion strains, locus YGR078C, strain PAC10, hits give low values 0.98 | S. cerevisiae deletion strains, locus YGR135W, strain pre9, hits give low values 0.964 | S. cerevisiae deletion strains, locus YGR252W, strain gcn5, hits give low values 1.02 | S. cerevisiae deletion strains, locus YHR013C, strain ard1, hits give low values 0.982 | S. cerevisiae deletion strains, locus YHR030C, strain SLT2, hits give low values 0.945 | S. cerevisiae deletion strains, locus YHR079C, strain IRE1 (second series), hits give low values 1.02 | S. cerevisiae deletion strains, locus YHR094C, strain hxt1, hits give low values 1.03 | S. cerevisiae deletion strains, locus YHR129C, strain ARP1, hits give low values 0.94 | S. cerevisiae deletion strains, locus YHR142W, strain chs7, hits give low values 0.936 | S. cerevisiae deletion strains, locus YHR200W, strain rpn10, hits give low values 0.968 | S. cerevisiae deletion strains, locus YIL066C, strain RNR3, hits give low values 0.921 | S. cerevisiae deletion strains, locus YIL073C, strain SPO22, hits give low values 0.886 | S. cerevisiae deletion strains, locus YIL125W, strain kgd1, hits give low values 1.03 | S. cerevisiae deletion strains, locus YIR030C, strain dcg1, hits give low values 1.01 | S. cerevisiae deletion strains, locus YJL092W, strain hpr5, hits give low values 0.983 | S. cerevisiae deletion strains, locus YJL095W, strain BCK1, hits give low values 0.927 | S. cerevisiae deletion strains, locus YJL115W, strain asf1, hits give low values 1.01 | S. cerevisiae deletion strains, locus YJL129C, strain trk1, hits give low values 1.01 | S. cerevisiae deletion strains, locus YJL134W, strain LCB3, hits give low values 0.998 | S. cerevisiae deletion strains, locus YJL154C, strain vps35, hits give low values 0.997 | S. cerevisiae deletion strains, locus YJL164C, strain tpk1, hits give low values 0.967 | S. cerevisiae deletion strains, locus YJL166W, strain qcr8, hits give low values 0.943 | S. cerevisiae deletion strains, locus YJL168C, strain set2, hits give low values 1.01 | S. cerevisiae deletion strains, locus YJL187C, strain SWE1 (second series), hits give low values 0.92 | S. cerevisiae deletion strains, locus YJL187C, strain SWE1, hits give low values 0.967 | S. cerevisiae deletion strains, locus YJR075W, strain HOC1, hits give low values 0.996 | S. cerevisiae deletion strains, locus YKL068W, hits give low values 1.02 | S. cerevisiae deletion strains, locus YKL160W, strain elf1, hits give low values 1.02 | S. cerevisiae deletion strains, locus YKL190W, strain CNB1, hits give low values 0.967 | S. cerevisiae deletion strains, locus YKR001C, strain vps1, hits give low values 0.988 | S. cerevisiae deletion strains, locus YKR026C, strain gcn3, hits give low values 0.983 | S. cerevisiae deletion strains, locus YKR091W, strain srl3, hits give low values 0.981 | S. cerevisiae deletion strains, locus YLL001W, strain dnm1, hits give low values 0.959 | S. cerevisiae deletion strains, locus YLL026W, hits give low values 0.961 | S. cerevisiae deletion strains, locus YLL041C, strain sdh2, hits give low values 0.993 | S. cerevisiae deletion strains, locus YLR027C, strain aat2, hits give low values 0.943 | S. cerevisiae deletion strains, locus YLR039C, strain RIC1, hits give low values 1.11 | S. cerevisiae deletion strains, locus YLR058C, strain SHM2, hits give low values 0.933 | S. cerevisiae deletion strains, locus YLR102C, strain apc9, hits give low values 1.03 | S. cerevisiae deletion strains, locus YLR258W, strain gsy2, hits give low values 0.963 | S. cerevisiae deletion strains, locus YLR262C, strain YPT6 (second series), hits give low values 0.945 | S. cerevisiae deletion strains, locus YLR262C, strain YPT6, hits give low values 1.14 | S. cerevisiae deletion strains, locus YLR268W, strain sec22, hits give low values 0.943 | S. cerevisiae deletion strains, locus YLR320W, strain mms22, hits give low values 0.917 | S. cerevisiae deletion strains, locus YLR357W, strain rsc2, hits give low values 0.905 | S. cerevisiae deletion strains, locus YLR370C, strain arc18, hits give low values 0.978 | S. cerevisiae deletion strains, locus YLR371W, strain rom2, hits give low values 0.92 | S. cerevisiae deletion strains, locus YLR384C, strain iki3, hits give low values 0.976 | S. cerevisiae deletion strains, locus YLR418C, strain cdc73, hits give low values 1.02 | S. cerevisiae deletion strains, locus YML016C, strain PPZ1, hits give low values 0.954 | S. cerevisiae deletion strains, locus YML032C, strain rad52, hits give low values 1 | S. cerevisiae deletion strains, locus YML120C, strain ndi1, hits give low values 1.01 | S. cerevisiae deletion strains, locus YML124C, strain tub3, hits give low values 1.02 | S. cerevisiae deletion strains, locus YMR078C, strain ctf18, hits give low values 1.04 | S. cerevisiae deletion strains, locus YMR125W, strain sto1, hits give low values 1.01 | S. cerevisiae deletion strains, locus YMR129W, hits give low values 0.993 | S. cerevisiae deletion strains, locus YMR205C, strain PFK2, hits give low values 0.971 | S. cerevisiae deletion strains, locus YMR223W, strain ubp8, hits give low values 0.959 | S. cerevisiae deletion strains, locus YMR231W, strain pep5, hits give low values 0.975 | S. cerevisiae deletion strains, locus YMR263W, strain SAP30, hits give low values 1 | S. cerevisiae deletion strains, locus YMR307W, strain GAS1, hits give low values 0.946 | S. cerevisiae deletion strains, locus YNL067W, strain RPL9B, hits give low values 0.995 | S. cerevisiae deletion strains, locus YNL071W, strain lat1, hits give low values 0.986 | S. cerevisiae deletion strains, locus YNL233W, strain BNI4, hits give low values 0.881 | S. cerevisiae deletion strains, locus YNL248C, strain rpa49, hits give low values 0.963 | S. cerevisiae deletion strains, locus YNL250W, strain rad50, hits give low values 1.06 | S. cerevisiae deletion strains, locus YNL271C, strain bni1, hits give low values 1 | S. cerevisiae deletion strains, locus YNL298W, strain CLA4, hits give low values 1.01 | S. cerevisiae deletion strains, locus YNL307C, strain MCK1, hits give low values 1.02 | S. cerevisiae deletion strains, locus YNL322C, strain KRE1 (second series), hits give low values 0.999 | S. cerevisiae deletion strains, locus YNR049C, strain mso1, hits give low values 0.991 | S. cerevisiae deletion strains, locus YNR052C, strain pop2, hits give low values 1 | S. cerevisiae deletion strains, locus YOL012C, strain htz1 0.804 | S. cerevisiae deletion strains, locus YOL147C, strain pex11, hits give low values 1.01 | S. cerevisiae deletion strains, locus YOR001W, strain rrp6, hits give low values 0.93 | S. cerevisiae deletion strains, locus YOR061W, strain CKA2, hits give low values 0.924 | S. cerevisiae deletion strains, locus YOR069W, strain VPS5, hits give low values 0.96 | S. cerevisiae deletion strains, locus YOR080W, strain dia2, hits give low values 0.963 | S. cerevisiae deletion strains, locus YOR083W, strain WHI5, hits give low values 0.928 | S. cerevisiae deletion strains, locus YOR106W, strain vam3, hits give low values 0.907 | S. cerevisiae deletion strains, locus YOR136W, strain idh2, hits give low values 1.03 | S. cerevisiae deletion strains, locus YOR144C, strain elg1, hits give low values 1.02 | S. cerevisiae deletion strains, locus YOR184W, strain ser1, hits give low values 0.971 | S. cerevisiae deletion strains, locus YOR265W, strain rbl2, hits give low values 0.947 | S. cerevisiae deletion strains, locus YOR270C, strain vph1, hits give low values 0.952 | S. cerevisiae deletion strains, locus YOR290C, strain snf2, hits give low values 0.981 | S. cerevisiae deletion strains, locus YOR316C, strain cot1, hits give low values 1.02 | S. cerevisiae deletion strains, locus YPL055C, strain LGE1, hits give low values 0.871 | S. cerevisiae deletion strains, locus YPL078C, strain atp4, hits give low values 1.02 | S. cerevisiae deletion strains, locus YPL106C, strain sse1, hits give low values 0.901 | S. cerevisiae deletion strains, locus YPL240C, strain hsp82, hits give low values 0.989 | S. cerevisiae deletion strains, locus YPR119W, strain clb2, hits give low values 1.04 | S. cerevisiae deletion strains, locus YPR141C, strain kar3, hits give low values 1.02 | S. cerevisiae deletion strains, locus YPR163C, strain tif3, hits give low values 1.02 | S. cerevisiae deletion strains, locus YPR167C, strain met16, hits give low values 0.967 | S. cerevisiae deletion strains, strain wtn01, hits give low values 0.952
active: S. cerevisiae deletion strains, locus YBL061C, strain skt5, hits give low values 0.839 | S. cerevisiae deletion strains, locus YBR023C, strain chs3, hits give low values 0.884 | S. cerevisiae deletion strains, locus YBR231C, strain swc5, hits give low values 0.864 | S. cerevisiae deletion strains, locus YCL011C, strain gbp2, hits give low values 0.897 | S. cerevisiae deletion strains, locus YDR069C, strain doa4, hits give low values 0.811 | S. cerevisiae deletion strains, locus YDR297W, strain sur2, hits give low values 0.91 | S. cerevisiae deletion strains, locus YER015W, strain faa2, hits give low values 0.841 | S. cerevisiae deletion strains, locus YGL086W, strain mad1, hits give low values 0.922 | S. cerevisiae deletion strains, locus YGL173C, strain kem1, hits give low values 0.817 | S. cerevisiae deletion strains, locus YGL248W, strain PDE1, hits give low values 0.883 | S. cerevisiae deletion strains, locus YGL253W, strain hxk2, hits give low values 0.894 | S. cerevisiae deletion strains, locus YHR027C, strain rpn1, hits give low values 0.749 | S. cerevisiae deletion strains, locus YJL095W, strain BCK1 (second series), hits give low values 0.918 | S. cerevisiae deletion strains, locus YLR221C, strain rsa3, hits give low values 0.897 | S. cerevisiae deletion strains, locus YLR342W, strain FKS1, hits give low values 0.907 | S. cerevisiae deletion strains, locus YMR058W, strain fet3, hits give low values 0.676 | S. cerevisiae deletion strains, locus YNL209W, strain ssb2, hits give low values 0.738 | S. cerevisiae deletion strains, locus YOR070C, strain gyp1, hits give low values 0.905 | S. cerevisiae deletion strains, locus YPL051W, strain arl3, hits give low values 0.855 | S. cerevisiae strains, strain wild type, hits give low values 0.889
